# Bioassay records (PubChem BioAssay)
# Shown are actives, neighbours in structure and some others; about 3.6% of the full set was active somewhere.
# BoNT-A LC inh2: inhibitors of Botulinum neurotoxin A light chain protease | multiplex microsphere protease substrate cleavage, flow cytometry | inhibition, % at 10 µM | 360,000 tested, 0.17% active | AID 588499; further: plate controls were buffer without enzyme for full effect and enzyme alone for no effect
# BoNT F protease: blocks Botulinum neurotoxin F light chain protease. 360,000 tested, 0.22% active. inhibition, % at 10 µM. Multiplex microsphere protease cleavage assay, flow cytometry; in the data active means inhibition above about 35%, passing the limit was not always enough; inconclusive means no clear call, values can overlap the other calls; further: plate controls were buffer without enzyme for full effect and enzyme alone for no effect
# Autofluor counter: counter-screen for toxin protease inhibitors: compound fluorescence. compound autofluorescence counterscreen, microsphere flow cytometry; stronger effect = higher value. fluorescence intensity (no concentration beside the values). 360,000 tested, 3.1% active; in the data active means fluorescence intensity above about 16000; inconclusive means no clear call, values can overlap the other calls
# BJeLR viability: kills HRASV12-expressing BJeLR cells; BJeLR (HRASV12) viability, CellTiter-Glo ATP luminescence, 48 h; inhibition, % (test concentration not listed); 300,000 tested, 0.17% active; in the data active means inhibition above about 50%; inconclusive means no clear call, values can overlap the other calls
# SARS 3CLpro inh: SARS-CoV 3CLpro protease inhibition; 290,000 tested, 0.14% active; inhibition, % at 6 µM; recombinant SARS-CoV 3CLpro, quenched FRET peptide cleavage; in the data active means inhibition above about 12%
# Anthrax LF prot: inhibitors of Bacillus anthracis lethal factor protease; inhibition, % at 10 µM; AID 588501; 360,000 tested, 0.12% active; multiplex microsphere protease cleavage assay, LF; further: plate controls were buffer without enzyme for full effect and enzyme alone for no effect
# * = called active by the depositor; u = inconclusive; x = not tested or not shown. Unless noted, no stated cut-off is given here; in the data, active means inhibition above about 30%; inconclusive means no clear call, values can overlap the other calls; inactive means below that.
SMILES,BoNT-A LC inh2,BoNT F protease,Autofluor counter,BJeLR viability,SARS 3CLpro inh,Anthrax LF prot
O=C(NCC1CCCCC1)c1csc([C@@H]2O[C@H](CO)[C@H](O)[C@H](O)[C@H]2O)n1,0.0,-7.0,3751,x,x,-5.2
C=CCn1c(SCc2csc(C)n2)nc2sc3c(c2c1=O)CCCCC3,2.0,3.2,21298*,5.6,-1.4,-5.5
CCOC(=O)N1CCN(C(=O)c2ccc(OC)c(OC)c2)CC1,1.1,-8.2,4292,5.7,-2.1,-4.3
COc1ccc(C)cc1NC(=O)Nc1ccc(Br)cn1,4.8,10.1,18723*,0.9,1.8,1.0
CN(c1ccc(C(=O)NCc2ccc3c(c2)OCO3)cc1)S(=O)(=O)c1ccccc1,-1.9,-5.9,4881,1.2,1.9,0.9
CCN(CCCNC(=O)c1c(C)cc(=O)oc1C)c1ccccc1,1.0,4.6,10261,2.1,-5.1,-5.7
CC1O[C@@H](O[C@H](C)CC[C@@H](C)O)C(O)C[C@H]1O (stereo not given in full),-0.4,0.0,4247,9.3,x,-1.8
C=CCSc1nnc(-c2cc3c(s2)-c2ccccc2CC3)o1,3.6,-10.5,2250,-1.9,-1.3,0.0
CCCNC(=O)c1c(N)n(-c2cccc(OC)c2)c2nc3ccccc3nc12,u,8.0,20561*,-1.2,1.9,7.6
COC(=O)c1ccccc1NS(=O)(=O)c1ccc(F)cc1,u,1.9,20259*,3.3,-5.5,-5.8
O=C(Nc1cccc(F)c1)C1CCN(c2nnnn2-c2ccccc2)CC1,1.3,3.0,15912,-2.5,-1.8,-3.7
Cc1cc(C(=O)N2CCN(c3ccccc3)CC2)c(C)o1,-1.8,-2.5,17012*,4.9,0.3,-1.1
COc1ccc(OCCCC(=O)Nc2ccc3c(c2)OCO3)cc1,-0.5,-1.8,16175*,5.5,-0.5,-0.3
O=C(COC(=O)/C=C/c1ccc(OC(F)F)cc1)Nc1cccc(S(=O)(=O)N2CCOCC2)c1,-0.6,-3.9,3673,x,x,-9.0
CCOC(=O)C1=C(C)OC(N)=C(C#N)C1c1ccsc1 (stereo not given),18.2,15.8,17866*,6.6,2.7,-9.2
O=c1[nH]c(=O)n(Cc2ccco2)c2c1C(C(F)(F)F)(C(F)(F)F)N=C(CCC1CCCCC1)N2,3.5,-11.0,u,-0.1,0.2,-4.1
COc1ccc(S(=O)(=O)Nc2cccc(C)c2C)c2cccnc12,-0.6,9.2,3427,5.4,-1.3,-1.8
Cc1nc2nc(C)c(CCC(=O)N3CCN(c4ccccn4)CC3)c(C)n2n1,-1.2,-3.4,23157*,7.9,-1.1,-5.3
Cc1cc(C)c(NC2=NS(=O)(=O)c3ccccc32)c(C)c1,u,1.0,22474*,0.7,2.5,-3.1
N#Cc1ccc2ccn(CC(=O)NCc3ccccc3)c2c1,0.5,-10.9,10009,3.8,-2.4,0.8
Cn1c(SCc2nc(-c3ccccc3)no2)nnc1-c1cccs1,u,5.4,20460*,-4.7,0.2,-6.8
COc1ccc(CC2CCOC2=O)cc1 (stereo not given),4.9,9.5,20533*,-0.9,-3.8,-8.7
CCOC(=O)N1CCC(NC(=O)C2CCN(S(=O)(=O)c3cccs3)CC2)CC1,1.0,0.6,20126*,0.7,3.8,-2.0
COCCNC(=O)Cn1nc(-c2ccccc2OC)ccc1=O,1.5,-0.2,22415*,14.1,0.8,-3.1
Cc1cc(C)cc(N2C(=O)C=CC2=O)c1,0.6,2.0,2876,x,x,3.4
SMILES,BoNT-A LC inh2,BoNT F protease,Autofluor counter,BJeLR viability,SARS 3CLpro inh,Anthrax LF prot
c1ccc(CNc2ccccn2)cc1,u,u,4375,6.9,-6.2,-17.4
CC(=O)c1ccc(N2CCN(C(=O)CN3C(=O)NC4(CCCCC4)C3=O)CC2)c(F)c1,-0.2,-7.0,8873,x,x,4.9
CC(=O)NCCc1c(C)n(Cc2ccccc2)c2ccccc12,-1.9,u,4119,1.6,5.8,-0.3
CN(C(=O)COC(=O)CSc1ccccc1)c1c(N)n(Cc2ccccc2)c(=O)[nH]c1=O,0.3,-9.0,2771,x,x,-1.3
Cc1ccccc1-n1c(SCC(=O)N2CCN(c3ccccc3)CC2)nnc1-c1ccncc1,-0.8,-0.6,21220*,-1.4,-0.4,0.6
CC(=O)c1nn(-c2ccccc2)cc1C(=O)c1cccc(Br)c1,0.4,2.1,1907,0.3,-3.9,-0.7
CCn1c(=O)cc(SCC(=O)NCCCN2CCN(c3ccccc3F)CC2)c2ccccc21,-0.7,-0.8,20693*,7.2,-4.3,-1.7
Cc1ccc(Cl)cc1NC(=O)C1CC1c1ccccc1 (stereo not given),-0.7,16.8,3648,-7.1,-3.2,8.1
O=C(Nc1ccn(Cc2ccc(Cl)cc2)n1)c1ccc2c(c1)OCO2,-3.0,-3.1,24410*,14.0,2.5,-1.7
Cc1ccc(C2(CC(=O)O)CCOC(C)(C)C2)cc1 (stereo not given),u,1.7,19797*,-12.8,1.8,0.7
COc1ccc([N+](=O)[O-])cc1NC(=O)COC(=O)C12CC3CC(CC(O)(C3)C1)C2,-1.6,-17.7,3020,x,x,-12.8
CCOc1ccc(NC(=O)C2CSC(c3ccncc3)=N2)cc1 (stereo not given),-0.3,-8.0,5269,-13.7,0.8,-5.6
COC(=O)c1ccccc1NC(=O)CC(=O)Nc1ccccc1C(=O)OC,2.4,12.6,3791,-8.0,-0.1,8.6
CCOC(=O)c1c(C)n(C)c2ccc(O)c(S(=O)(=O)c3ccccc3)c12,-1.6,-1.5,24053*,6.2,0.1,-1.0
O=C(NC(Cc1ccccc1)C(=O)N1CCN(S(=O)(=O)c2ccccc2)CC1)c1ccccc1 (stereo not given),2.9,11.9,4175,7.2,4.3,-0.3
Cc1nn(C)cc1/C=C/C(=O)c1cccs1,0.7,1.2,9107,-4.4,-0.9,-5.7
CCn1c(SCC(=O)c2ccc(Br)cc2)nnc1C(C)NC(=O)Cc1ccc(OC)cc1 (stereo not given),-4.5,-5.2,17649*,6.9,4.9,-9.7
NS(=O)(=O)c1ccc(NC=C2C(=O)OC3(CCCCC3)OC2=O)cc1,0.7,1.3,16483*,x,1.2,0.0
Cc1c(C)c2cc(Cl)c(O)c(CN(C)C)c2oc1=O,-0.4,3.5,5660,4.1,0.1,-6.0
Cc1ccc(N2CC(C(=O)N3CCCCCC3)CC2=O)cc1 (stereo not given),-1.3,-4.4,5592,10.0,1.4,-8.9
CCn1nc([N+](=O)[O-])c(C(C#N)c2nc3cc(C(F)(F)F)ccc3s2)c(Cl)c1=O (stereo not given),2.1,-0.5,22515*,9.7,3.8,-3.3
CN(C)c1ccc(Cl)c(NC(N)=S)c1,-1.1,-10.1,4332,x,x,-1.4
N#Cc1cccc(NCC(=O)Nc2ccc3c(c2)OCCO3)c1,-0.1,-1.8,4385,3.6,0.8,4.1
CCCCN(C)C1=CC2=CC(=C(C#N)C#N)CCC2CC1 (stereo not given),8.6,108.7*,49793*,-4.0,-60.1,38.5*
O=C(CCCC(=O)OCC(=O)c1ccc(F)cc1)Nc1cc(C(F)(F)F)ccc1Cl,u,-6.3,20642*,-4.4,5.0,-1.6
COc1cccc(NC(=O)C(C#N)Cc2ccncc2)c1 (stereo not given),6.0,9.6,19544*,-3.7,1.7,0.7
O=C(O)CSc1nc(C(F)(F)F)cc(=O)n1-c1ccccc1,0.1,3.4,9498,11.5,-1.1,4.7
